Screening results (PubChem)
AMA1-RON2 inh: AMA1-RON2 (P. falciparum) interaction inhibition; AID 720542; AlphaScreen AMA1-biotinylated RON2 peptide binding; Potency, µM (doses to about 58.2 µM), for inactives: top-dose activity change, negative = inhibition, hits mostly inhibitors; hit rate 0.2% among 360,000;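 note: 0% = vehicle wells and -100% = peptide control; nearly all actives have a fitted effect of over 45% in size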
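AMA1 (3D7) with his tag at 25 nM final met compounds first, then biotinylated RON2 peptide at 25 nM; detection used donor plus acceptor beads, 10 µg/mL apiece, read by AlphaScreen after 30 min at room temperature.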
HCV inhibitor: HCV inhibition; hit rate 3.4% among 340,000; Potency, µM (series often up to 41.8 µM), for the others: at the highest dose activity change, negative = inhibition, hits mostly inhibitors; Huh7.5.1 HCVcc-Cre infection, luciferase reporter, 44 h
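After 44 h co-culture of compound, cells and HCVcc-Cre (~0.5 moi), substrate is added for 15 min at room temperature and luciferase measured over 15 sec. Cells were seeded at 1,000/well and pre-cultured 4 h.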
Pf growth 48h: P. falciparum growth inhibition at 48 hours (one generation). Potency, µM (titrated, usually from 28.7 µM), without a hit: top-dose activity change, negative = inhibition, most hits filed as inhibitors. P. falciparum luciferase growth in erythrocytes, 48 h. hit rate 5.9% among 310,000
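Luminescence readout; reporter = integrated firefly luciferase in P. falciparum. RBC culture at 2% hematocrit, 0.1% parasitemia final, 37 C/5% CO2; decreased signal taken as growth inhibition.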
Pf growth 96h: inhibits malaria parasite growth, 96 h; AID 504834; hit rate 6.9% among 320,000; Potency, µM (highest dose often 28.7 µM), without a hit: top-dose activity change, negative = inhibition, actives largely listed as inhibitors; P. falciparum luciferase reporter growth, 96 h
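Infected RBCs, 2% Hct / 0.05% parasitemia final; luciferase-reporter P. falciparum; cpd 96 h, 37 C, 5% CO2; luciferase detection reagent; luminescence.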
AmpC detergent: blocks E. coli AmpC beta-lactamase in detergent assay | P00811 | AmpC hydrolysis of nitrocefin, absorbance 480 nm, 0.01% Triton | Potency, µM (titrated, usually from 114 µM), without a hit: top-dose activity change, negative = inhibition, usual class: inhibitors | hit rate 0.041% among 370,000;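 note: 0% = no-compound wells and -100% = no-enzyme wells; nearly all actives have a fitted effect of over 25% in size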
Target sequence (P00811 whole entry, looked up): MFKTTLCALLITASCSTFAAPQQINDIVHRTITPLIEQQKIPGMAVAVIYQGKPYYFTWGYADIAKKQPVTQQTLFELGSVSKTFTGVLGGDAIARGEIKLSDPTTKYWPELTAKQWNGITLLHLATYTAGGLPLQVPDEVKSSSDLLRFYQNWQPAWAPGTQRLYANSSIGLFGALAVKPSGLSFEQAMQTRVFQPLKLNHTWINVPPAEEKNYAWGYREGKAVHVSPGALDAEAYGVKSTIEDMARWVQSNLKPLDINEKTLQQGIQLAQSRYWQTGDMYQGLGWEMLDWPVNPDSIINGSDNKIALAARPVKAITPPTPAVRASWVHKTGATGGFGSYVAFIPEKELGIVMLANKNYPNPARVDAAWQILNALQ
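AmpC (5.3 nM in the dispensed reagent) in 20 mM phosphate pH 7.0 with 0.01% (detergent screen) or 0.0001% Triton X-100 was preincubated with compounds for 15 min at room temperature. Nitrocefin was then added from an 800 uM solution, and hydrolysis was followed at 480 nm.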
AmpC inh no detg: blocks E. coli AmpC beta-lactamase in detergent-free assay | AmpC nitrocefin hydrolysis, absorbance 480 nm, 0.0001% Triton | P00811 | hit rate 0.52% among 330,000 | Potency, µM (series often up to 57.1 µM), for inactives: at the highest dose activity change, negative = inhibition, usual class: inhibitors;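 note: plate controls were no compound for no effect and no enzyme for full effect; nearly all actives have a fitted effect of over 20% in size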
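20 mM phosphate pH 7.0 + 0.01% (detergent screen) or 0.0001% Triton X-100; 5.3 nM AmpC reagent; cpd preinc 15 min RT; nitrocefin (800 uM stock) to start; A480 q20 s × 4 min; Activity was normalised to no-enzyme and no-compound control wells.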
* hit, by the source's call; u = inconclusive; x = no result shown; [ ] = another dose, or the depositor's remark. Sampled rows, rich in hits. Any-hit rate of the full collection: about 11%. Calls come from the whole dose curve; as a rule, active = well fitted curve in the direction sought with a large enough effect; inconclusive = small, poorly fitted or top-dose-only effect, or another doubt; inactive = no such curve, though single readings can be large; an effect the other way counts as inactive or inconclusive. Unless noted, % is set by controls: 0 for no effect and ±100 for the full control effect; potency is the fitted concentration of half-maximal effect.

SMILES | AMA1-RON2 inh | HCV inhibitor | Pf growth 48h | Pf growth 96h | AmpC detergent | AmpC inh no detg
CC1CCN(CCc2nc3cc(NC(=O)COc4ccc([N+](=O)[O-])cc4)ccc3n2C)CC1 | -0.3% | u | 3.7µM* | u | 2.0% | 24.5%
CCc1nnc(NC(=O)C2CCN(c3ncnc4sc(C)c(C)c34)CC2)s1 | -6.0% | -11.1% | 36.3% | 41.3% | 3.4% | -14.2%
CCOc1ccc(C2CC(=O)n3nc(C45CC6CC(CC(C6)C4)C5)nc3S2)cc1OC (stereo not drawn) | 0.0% | 12.9% | -4.2% | 11.7µM* | -12.9% | 2.2%
CCOc1ccccc1NC(=O)c1cc2c(=O)oc3ccccc3c2s1 | x | x | x | x | 19.2% | x
Nc1ncnc2c1c(-c1ccc(Oc3ccccc3)cc1)cn2C1CCCC1 | u | u | 8.28µM* | 5.22µM* | -11.4% | -2.5%
C=CCN=c1scc(-c2ccccc2)n1/N=C/c1ccccn1 | u | 14.1µM* | -23.8% | u | -1.0% | 43.8%
CC(C)(C)OC(=O)N1CCN(C(=O)c2[nH]cnc2C(=O)Nc2cccc(Cl)c2)CC1 | 34.6% | 14.1% | 4.15µM* | u | -2.0% | -44.4%
COc1ccc(C2CC(=O)c3cnc(NC(=O)c4ccccc4OC)nc3C2)c(OC)c1 (stereo not drawn) | -14.6% | u | u | 9.28µM* | -2.6% | 56.2%
COc1ccc(-c2cc(C3CCN(C(=O)OC(C)(C)C)CC3)[nH]n2)cc1 | -1.1% | -15.5% | u | u | 7.3% | 91.1%
COc1cc(C(=O)Nc2ccc(C)cc2C(NCC(=O)NN)c2ccccc2)cc(OC)c1OC (stereo not drawn) | 52.7% | -11.0% | 4.7%[0.00184 µM] | 4.65µM* | -4.7% | 97.4%
CN(C)C1=NC[C@H](Cc2ccccc2)N1CCc1cccc(F)c1 | 32.8% | 1.7% | u | u | u | 3.9%
Cc1ccc2oc(=O)c3cc(C(=O)NCCCN4CCN(C)CC4)sc3c2c1 | -4.5% | u | 5.6% | -9.6% | -8.6% | -10.9%
N#Cc1ccc(NC(=O)Cn2cnc(S(=O)(=O)N3CCc4ccccc43)c2)cc1 | -4.8% | 3.5% | 1.1% | 11.7µM* | -8.7% | -26.2%
Cc1ccc(-n2ncc3c(NCCCn4ccnc4)ncnc32)cc1 | x | x | x | x | -4.5% | x
O=C(Nc1c(C(=O)N2CCN(c3ccccc3F)CC2)oc2ccccc12)c1ccc(Br)o1 | x | x | x | x | 0.0% | x
CCc1nn(C(C)C(=O)NC2CCCCCC2)c(=O)c2cc3occc3n12 (stereo not drawn) | -4.5% | 10µM* | -2.3% | 115.7% | -0.4% | -21.6%
CCOC(=O)c1ccc2ncc(C(=O)OCC)c(NCCc3ccc(OC)c(OC)c3)c2c1 | x | x | x | x | 9.7% | x
O=C(/C=C/c1ccccc1)CC(O)(c1ccccc1)C(F)(F)C(F)F (stereo not drawn) | -10.5% | u | x | 7.38µM* | 5.0% | -20.3%
Cc1sc(NC(=O)c2ccco2)c(CN2CCN(c3ccc(F)cc3)CC2)c1C | -20.1% | u | x | 3.1% | -3.0% | -10.0%
CSCCC(NS(=O)(=O)c1cccs1)C(=O)Nc1ccc(C)c(Cl)c1 (stereo not drawn) | x | x | x | x | 4.7% | x
COc1cccc(CNC(=O)CCNS(=O)(=O)c2cccs2)c1 | 1.2% | 5.2% | 25.3% | 1.17µM* | 0.8% | -18.0%
O=C(CSc1nnc(CNC(=O)c2ccccc2F)n1-c1ccccc1)Nc1ccccc1F | x | x | x | x | -5.7% | x
Clc1ncnc2scc(C3COc4ccccc4O3)c12 (stereo not drawn) | 2.1% | u | 2.94µM* | 2.62µM* | 4.2% | -26.6%
CC(C)Sc1ncc(Cl)c(C(=O)Nc2nc3ccc(S(C)(=O)=O)cc3s2)n1 | x | x | x | x | 23.5% | x
Cc1nnc(C)c2c(C)n(C(C)c3ccccc3)c(C)c12 (stereo not drawn) | -16.5% | 10µM* | 8.28µM* | -8.4% | -8.1% | 35.6%
COc1ccc(Cn2c(-c3ccc(OC)cc3)nc3ccccc32)cc1 | 2.9% | u | u | 21.4% | -10.4% | 9.3%
CCOc1ccc(NC(=O)CCc2nnc3n(C)c(=O)c4sccc4n23)cc1 | x | x | x | x | 2.1% | x
CCOc1ccc(-n2c(SCC(=O)NCc3ccco3)nnc2-c2c[nH]c3ccccc23)cc1 | -1.3% | u | u | u | u | 1.41µM*
Cc1nc(-c2ccc(S(=O)(=O)N3CCN(C4c5ccccc5-c5ccccc54)CC3)s2)cs1 | -3.3% | -7.5% | u | u | 4.8% | -36.8%
